# Nrf2 activator: qHTS of Nrf2 Activators | AREc32 ARE-luciferase reporter (MCF7-derived line), luminescence, 24 h | Potency, µM (doses to about 46.1 µM), for the others: at the highest dose activation, most hits filed as activators | 410,000 compounds, 0.31% hits; further: potency means the concentration at half of the fitted maximal effect; % of control where 0% means no effect; nearly all actives have a fitted effect of over 65% in size
#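 ARE activation measured as luciferase luminescence (Steady-Glo, 30 min RT) in AREc32_Fluc cells after 24 hr compound exposure at 37 deg C, 5% CO2; cells seeded overnight at 1000/well in OPTI-MEM, 5% FBS.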
# A549 tox: Nrf2 qHTS screen for inhibitors: counterscreen for cytotoxicity. A549 ARE-Fluc cells, CellTiter-Fluor viability, 18-24 h. Potency, µM (doses to about 46 µM), for inactives: top-dose activity change, negative = cytotoxicity, most hits filed as inhibitors. 390,000 compounds, 0.16% hits. AID 504648, 2011; further: potency means the concentration at half of the fitted maximal effect; on the % scale 0 is the no-effect control and ±100 the full control effect
#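 A549 ARE_Fluc cells in 5% FBS OPTI-MEM were exposed to compounds in concentration-response for 18-24 h at 37 deg C. Viability was read by CellTiter-Fluor fluorescence (Ex 405/Em 525) after 30 min, before the luciferase read.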
# Nrf2 block: Nrf2 qHTS screen for inhibitors | A549 ARE-Fluc reporter, luciferase luminescence, 18-24 h | Potency, µM (doses to about 46 µM), without a hit: at the top dose activity change, negative = inhibition, most hits filed as inhibitors | 360,000 compounds, 2.1% hits; further: potency means the concentration at half of the fitted maximal effect; on the % scale 0 is the no-effect control and ±100 the full control effect; nearly all actives have a fitted effect of over 60% in size
#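 Reporter: ARE-Fluc in A549. Exposure: 18-24 h, 37 °C, 5% CO2, 5% FBS OPTI-MEM. Readouts: fluorescent cytotoxicity (CellTiter-Fluor), then luminescent Nrf2 signal after BugLite.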
# B2AR arrestin: qHTS assay of beta-arrestin-biased ligands of beta2-adrenergic receptor. beta-arrestin recruitment to beta2AR, cell-based reporter. 330,000 compounds, 0.02% hits. Beta-2 adrenergic receptor (Homo sapiens), P07550. Potency, µM (top dose mostly 46.1 µM), for inactives: top-dose activation, usual class: activators;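 further: potency means the concentration at half of the fitted maximal effect; 0% = DMSO controls and full agonism = EC100 isoproterenol or metaproterenol; nearly all actives have a fitted effect of over 65% in size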
# Target sequence (P07550 whole entry, looked up): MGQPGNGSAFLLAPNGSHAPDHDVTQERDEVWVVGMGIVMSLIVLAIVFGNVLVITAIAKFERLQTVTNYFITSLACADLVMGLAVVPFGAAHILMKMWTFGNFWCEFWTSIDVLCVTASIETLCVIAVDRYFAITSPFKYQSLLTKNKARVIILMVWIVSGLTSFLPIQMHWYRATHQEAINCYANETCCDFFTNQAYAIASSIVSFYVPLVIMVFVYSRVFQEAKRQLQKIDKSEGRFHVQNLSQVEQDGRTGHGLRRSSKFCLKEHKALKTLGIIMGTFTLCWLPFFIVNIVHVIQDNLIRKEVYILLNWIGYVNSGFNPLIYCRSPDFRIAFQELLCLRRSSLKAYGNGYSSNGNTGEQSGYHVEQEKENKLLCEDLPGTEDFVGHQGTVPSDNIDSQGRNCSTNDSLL
# miR-21 act: qHTS Assay for Modulators of miRNAs and/orActivators of miR-21 | HeLa miR-21 FLuc reporter, luciferase, 48 h | Potency, µM (highest dose often 38.3 µM), for inactives: at the highest dose activity change, positive = activation, actives largely listed as activators | 340,000 tested, under 10 active;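 further: % of control where 0% means no effect; miR-21 action dims this reporter so a rising signal means less miR-21 action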
#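 HeLa cells stably expressing CMV-driven firefly luciferase with a downstream miR-21 binding sequence, endogenously expressing miR-21, were treated with titrations (up to about 40uM final) for 48 hours at 37 degree Celsius. Luciferase luminescence was read after lysis.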
# Starred values were filed as active, the others as inactive; ? = inconclusive; · = no result shown; [ ] = another dose, or the depositor's remark. Compounds with a hit are over-represented: about 2.2% of the library has one in this group of screens. The call rests on the fitted dose curve; in most records, active means well fitted curve in the direction sought with a large enough effect; inconclusive means small, poorly fitted or top-dose-only effect, or another doubt; inactive means no such curve, though single readings can be large; an effect the other way counts as inactive or inconclusive.
SMILES,Nrf2 activator,A549 tox,Nrf2 block,B2AR arrestin,miR-21 act
CCc1ccc(-c2nc(CSCC(=O)N3CCN(c4ncccn4)CC3)c(C)o2)cc1,0.4%,-17.7%,20.6µM*,0.3%,13.3%
CC(=O)OCC(NC(=O)C(C)NC(=O)OC(C)(C)C)C1OC(n2ccc(=O)[nH]c2=O)C(OC(C)=O)C1OC(C)=O (stereo unspecified),·,12.6%,?,·,·
Cc1ccc(S(=O)(=O)NC(N)=NCCC[C@@H](N)C(=O)Nc2cc(C(F)(F)F)ccc2Cl)cc1,·,-27.4%,?,·,·
CN(c1ccc(OCC(=O)NCCc2ccccc2)cc1)S(=O)(=O)c1ccc(Cl)cc1,3.4%,9.4%,19.4%,0.1%,·
O=C(NCc1ccccc1)[C@]1(C(F)(F)F)C[C@H](CCC2CCCCC2)CCCO1,·,-0.9%,-22.8%,·,·
CCCCCC(=O)NNC(=S)NC(=O)c1ccccc1[N+](=O)[O-],-0.5%,?,23.1µM*,-0.3%,-0.7%
CCC1CCCCN1C(=O)c1ccc([N+](=O)[O-])o1 (stereo unspecified),20µM*,-1.3%,13.8%,0.2%,10.3%
CCCCNC(=S)Nc1cccc2cnccc12,3.7%,-5.4%,-21.7%,-0.5%,-2.7%
CCOc1ccccc1CNc1ncnc2ccc(-c3c(C)noc3C)cc12,26.2%,0.0%,16.4µM*,-0.2%,·
Nc1c2ccccc2nc2ccccc12,-2.0%,?,20.6µM*,-1.0%,?
Cc1ccc(NC(=O)Cn2nc(C)c3nn(-c4ccc(Cl)cc4)c(C)c3c2=O)cc1C,-0.2%,-20.2%,·,·,0.0%
CCOc1ccc(CNC(=O)c2c(C)nn(-c3ccc(F)cc3)c2-n2cccc2)cc1,-0.1%,11.0%,?,·,26.8%
O=C(Nc1ccc(S(=O)(=O)Nc2cnc3ccccc3n2)cc1)c1ccc(Cl)cc1Cl,2.3%,-0.5%,?,·,·
CCS(=O)(=O)c1ncc(Cl)c(C(=O)N(Cc2ccccc2)Cc2ccco2)n1,?,16.4µM*,23.1µM*,·,?
CCCCCC(=O)NNC(=S)NC(=O)c1cccc([N+](=O)[O-])c1,-0.1%,-3.1%,4.1%,-1.5%,-4.5%
Cc1ccc(/C=C/c2onc(C)c2S(=O)(=O)N2CCC(C(=O)Nc3cccc(C#N)c3)CC2)cc1,0.5%,-0.8%,·,·,-2.8%
Cc1nn(-c2ccccc2)c(Cl)c1C(=O)N1CCN(c2ncnc3c2cnn3-c2ccccc2)CC1,-0.6%,?,20.6µM*,-0.6%,11.6%
COc1ccccc1NC(=O)C(C)OC(=O)c1cc2ccccc2[nH]1 (stereo unspecified),8.9%,-0.2%,20.6µM*,0.2%,·
CC1CC2C3CCC4=CC(=O)C=CC4(C)C3(F)C(O)CC2(C)C1(O)C(=O)CO (stereo unspecified),0.4%,-11.9%,?,-0.6%,-22.3%
COc1ccc(CCNC(=O)Cn2cc(S(=O)(=O)Cc3cccc(Cl)c3)c3ccccc32)cc1OC,0.9%,?,20.6µM*,·,?
Cc1ccc(S(=O)(=O)Nc2nc3ccccc3nc2NCc2ccco2)cc1C,5.2%,-4.6%,20.6µM*,-0.9%,6.8%
Cc1ccc(N(C(=O)c2snc(C(N)=O)c2N)C(C(=O)NCCC(C)C)c2ccco2)cc1 (stereo unspecified),0.4%,?,23.1µM*,0.1%,23.1%
COc1ccc(NC(=O)CC2C(=O)N(Cc3ccccc3)C(=S)N2CCN2CCOCC2)cc1 (stereo unspecified),3.5%,-10.8%,-19.9%,0.1%,5.9%
Cc1ccccc1-n1cnc2c(sc3nc(N4CCOCC4)c4c(c32)CCCC4)c1=O,0.1%,-17.2%,20.6µM*,-0.6%,-9.6%
COc1ccccc1NC(=O)Cn1c(C)cc(=O)c2cccc(OC)c21,-0.6%,-14.9%,11.6µM*,-0.3%,13.3%
SMILES,Nrf2 activator,A549 tox,Nrf2 block,B2AR arrestin,miR-21 act
CCN(CC)C(=O)Cn1c(=O)n(-c2ccc(OC)cc2OC)c(=O)c2c(C)c(C(=O)N(CC)CC)sc21,1.4%,1.3%,·,·,-2.5%
CSc1nc(Cl)c(Cc2ccc(OC(C)C)cc2)c(N(C)C)n1,2.2%,14.3%,?,-0.2%,1.9%
COc1ccc(-c2nc(-c3ccncc3)no2)cc1,0.1%,-4.3%,?,-0.9%,-64.1%
FC(F)(F)c1cc(-c2ccccc2)nc(N2CCCCC2)n1,-0.3%,3.4%,·,-0.2%,2.9%
CC(=O)c1sc(NC(=O)CCS(=O)(=O)c2ccccc2)nc1C,?,?,20.6µM*,0.3%,11.0%
COc1ccc(S(=O)(=O)N2CCOCC2)cc1NC(=O)Cc1ccccc1Cl,-0.1%,2.8%,0.2%,-2.2%,-2.8%
COc1ccc(Oc2c(Cl)cnn(-c3ccc(C)cc3)c2=O)cc1,12.6µM*,-0.7%,·,0.3%,0.5%
CCc1cccc(NC(=O)c2cc3c(=O)n(Cc4ccc(OC)cc4)ccc3nc2C)c1,3.5%,0.0%,-16.7%,·,14.4%
FC(F)Oc1ccc(NC(=S)NCc2ccccc2)cc1Cl,0.2%,?,23.1µM*,-0.1%,14.7%
O=C(NCCO)c1cccc(Nc2nc(-c3ccccc3)c3cc(Cl)ccc3n2)c1,2.4%,-27.4%,14.6µM*,0.2%,12.8%
Cc1ccc(NC(=O)CCCn2c(=O)c3cccn3c3cccnc32)cc1C,-0.6%,3.7%,?,·,-10.2%
c1ccc(Cc2nc3ccccc3n2Cc2ccccc2)cc1,0.5%,-5.6%,-13.2%,-0.1%,-1.6%
C=CCN1C(=O)C(CC(=O)Nc2ccc(OCCC)cc2)N(CCCN2CCN(Cc3ccccc3)CC2)C1=S (stereo unspecified),-2.5%,?,18.4µM*,-0.2%,?
Cc1cc(N/N=C/c2ccc([N+](=O)[O-])o2)nc2ccccc12,-0.4%,-25.7%,?,0.1%,-16.4%
Cn1c(/C=C/c2ccc([N+](=O)[O-])o2)nc2ccccc2c1=O,?,?,20.6µM*,?,?
CNc1c2cccc(C)c2nc2c(C(=O)NCCN(C)C)cccc12,-1.5%,4.61µM*,1.46µM*,·,·
Cc1cccc(NC(=O)C(=O)NNC(=O)c2ccc(C(C)(C)C)cc2)c1,2.3%,6.51µM*,?,-0.2%,-1.4%
Cc1c(C#N)c2ccccc2n1CCOc1ccccc1F,3.9%,-2.1%,23.1µM*,0.4%,-5.3%
COc1ccc(/C=N/NC(=O)c2ccc3ccccc3c2)cc1OS(=O)(=O)c1ccc(NC(C)=O)cc1,-0.1%,-27.7%,11.6µM*,0.3%,26.9%
Cc1ccc(/C(N)=N/OC(=O)c2ccc(F)cc2)cc1,8.1%,-10.8%,?,0.1%,-39.1%
C=CCNc1ncnc2c1cnn2-c1ccc(C)cc1C,0.7%,-4.9%,9.1%,0.1%,-26.9%
O=C(c1ccc(S(=O)(=O)NCC2CCCO2)cc1)N1CCN(c2cccc(Cl)c2)CC1 (stereo unspecified),0.4%,1.9%,13µM*,0.0%,16.6%
CCc1ccccc1NC(=O)c1ccc2nc(C(C)C)oc2c1,2.7%,-0.2%,·,·,-3.3%
Cc1nn(-c2ccccc2)c(N2CCCC2)c1/C=N/NC(=O)c1cccc(S(=O)(=O)Nc2ccc(Cl)cc2)c1,0.5%,?,5.8µM*,0.4%,16.9%
